Values without a mark were called inactive.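 How the source made its calls: active = AUC reduced over 20% with Padj below 0.05 in at least 2 of 3 replicates; inactive = otherwise.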
Experiments:
Experiment in all cases: growth AUC relative to DMSO control (median of replicates) (fraction); higher = more growth (less inhibition), active = hit call of the paper
Conditions in all cases: 20 µM; 24 h
Coprococcus comes = tested on: Coprococcus comes
Method in brief: (§1)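 Hourly OD600 readings over 24 h tracked anaerobic gut bacterial monocultures grown at 37 °C in mGAM from OD600 0.05 with 20 µM compound (1% DMSO). After the minimum OD was set to 0, area under the growth curve was normalised to the plate median of solvent-only wells, or to row and column medians on the industrial chemical plate. Values are medians of three biological replicates grown on separate days.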

Escherichia coli ED1a = tested on: Escherichia coli ED1a
Method in brief: as §1

Escherichia coli IAI1 = tested on: Escherichia coli IAI1
Method in brief: as §1

Eubacterium rectale = tested on: Eubacterium rectale
Method in brief: as §1

[1] = tested on: Fusobacterium nucleatum subsp. animalis
Method in brief: as §1

Lactobacillus gasseri = tested on: Lactobacillus gasseri
Method in brief: as §1

Lactobacillus paracasei = tested on: Lactobacillus paracasei
Method in brief: as §1

Odoribacter splanchnicus = tested on: Odoribacter splanchnicus
Method in brief: as §1

[2] = tested on: Parabacteroides distasonis
Method in brief: as §1

Parabacteroides merdae = tested on: Parabacteroides merdae
Method in brief: as §1

Roseburia intestinalis = tested on: Roseburia intestinalis
Method in brief: as §1

Streptococcus salivarius = tested on: Streptococcus salivarius
Method in brief: as §1

| Compound | growth AUC (Coprococcus comes) | growth AUC (Escherichia coli ED1a) | growth AUC (Escherichia coli IAI1) | growth AUC (Eubacterium rectale) | growth AUC [1] | growth AUC (Lactobacillus gasseri) | growth AUC (Lactobacillus paracasei) | growth AUC (Odoribacter splanchnicus) | growth AUC [2] | growth AUC (Parabacteroides merdae) | growth AUC (Roseburia intestinalis) | growth AUC (Streptococcus salivarius) |
| --- | --- | --- | --- | --- | --- | --- | --- | --- | --- | --- | --- | --- |
| CSC1=N[C@@](C)(c2ccccc2)C(=O)N1Nc1ccccc1 | 0.988 | 1.01 | 0.993 | 1.08 | 1.2 | 0.853 | 0.968 | 0.924 | 0.872 | 0.953 | 0.997 | 1.01 |
| CCOCn1c(-c2ccc(Cl)cc2)c(C#N)c(Br)c1C(F)(F)F | 1.02 | 0.99 | 0.99 | 1.03 | 1.05 | 0.904 | 0.992 | 0.951 | 0.924 | 0.834 | 0.983 | 0.944 |
| COP(N)(=S)Oc1ccccc1C(=O)OC(C)C (stereo not given) | 1.03 | 0.969 | 0.982 | 1.04 | 0.97 | 0.906 | 0.944 | 0.898 | 0.877 | 0.986 | 1.07 | 0.991 |
| CC1CCCCC1NC(=O)Nc1ccccc1 (mixture of isomers) | 0.989 | 0.995 | 0.972 | 0.942 | 0.999 | 1.01 | 0.926 | 1.01 | 0.982 | 0.986 | 0.985 | 1.02 |
| Nc1cnn(-c2ccccc2)c(=O)c1Cl | 1.02 | 1.03 | 1 | 1.03 | 1.05 | 1.07 | 1.07 | 0.949 | 0.996 | 0.997 | 1.1 | 1.1 |
| CCC(=O)Nc1ccc(Cl)c(Cl)c1 | 1 | 0.943 | 0.99 | 0.992 | 0.87 | 0.979 | 0.922 | 0.943 | 0.994 | 0.995 | 0.917 | 0.973 |
| Oc1ccc(Cl)cc1Cl | 1.01 | 0.974 | 0.979 | 1.13 | 0.93 | 0.769 | 1.01 | 0.969 | 0.967 | 0.853 | 0.907 | 0.901 |
| CC(C)CC(C)c1sccc1NC(=O)c1cn(C)nc1C(F)(F)F (stereo not given) | 0.984 | 0.998 | 0.946 | 1.01 | 1.04 | 0.945 | 1.02 | 0.782 | 0.856 | 0.977 | 0.998 | 0.984 |
| CON(C)C(=O)Nc1ccc(Cl)c(Cl)c1 | 1 | 1.02 | 0.977 | 0.95 | 0.936 | 1.01 | 0.996 | 0.981 | 1.01 | 1 | 0.925 | 0.945 |
| COP(=S)(OC)Oc1ccc(S(N)(=O)=O)cc1 | 1.01 | 0.976 | 0.999 | 0.901 | 0.998 | 1.06 | 1.05 | 1 | 0.992 | 1.01 | 1.03 | 0.985 |
| CC1(C)CN=C(NN=C(/C=C/c2ccc(C(F)(F)F)cc2)/C=C/c2ccc(C(F)(F)F)cc2)NC1 | 1 | 0.992 | 1.04 | 1.04 | 1.06 | 0.935 | 0.903 | 1.04 | 1.06 | 0.989 | 0.391 (active) | 1.1 |
| CO/N=C(/C1=NOCCO1)c1ccccc1Oc1ncnc(Oc2ccccc2Cl)c1F | 0.962 | 0.967 | 1.03 | 0.963 | 0.978 | 0.992 | 1 | 0.974 | 0.678 (active) | 0.892 | 0.997 | 1.04 |
| CCCCC(C#N)(Cn1cncn1)c1ccc(Cl)cc1 (stereo not given) | 1.02 | 0.966 | 0.97 | 1.01 | 1.02 | 0.965 | 0.916 | 1.04 | 1.02 | 0.988 | 0.94 | 0.993 |
| CCOP(=S)(OCC)Oc1cnc2ccccc2n1 | 0.989 | 0.977 | 0.977 | 0.91 | 0.995 | 0.966 | 1.01 | 1.01 | 0.589 (active) | 0.947 | 0.99 | 0.954 |
| COP(=S)(OC)Oc1ccc(SC)c(C)c1 | 1.02 | 0.997 | 0.987 | 0.878 | 1.08 | 1.01 | 1.02 | 1 | 0.915 | 0.953 | 1.03 | 0.965 |
| CCN(CC)C(=O)/C(Cl)=C(/C)OP(=O)(OC)OC | 0.978 | 0.942 | 0.953 | 1.08 | 1 | 0.886 | 0.969 | 0.935 | 0.888 | 0.978 | 1.01 | 0.994 |
| COc1cc(OC)nc(Oc2cccc(Oc3nc(OC)cc(OC)n3)c2C(=O)[O-])n1.[Na+] | 0.98 | 0.989 | 0.979 | 1.01 | 1.04 | 0.958 | 0.982 | 1.01 | 0.994 | 1.01 | 1.06 | 1.01 |
| CCNS(=O)(=O)C(F)(F)C(F)(F)C(F)(F)C(F)(F)C(F)(F)C(F)(F)C(F)(F)C(F)(F)F | 0.995 | 0.987 | 0.99 | 0.975 | 0.968 | 1.05 | 0.891 | 0.978 | 1.01 | 0.947 | 1.03 | 0.96 |
| O=S(=O)(Oc1ccc(Cl)cc1)c1ccc(Cl)cc1 | 1.01 | 0.971 | 1 | 1.08 | 1.09 | 0.84 | 0.926 | 0.983 | 0.761 (active) | 0.945 | 0.948 | 0.983 |
| CCOC(=O)COc1cc(-c2nn(C)c(OC(F)F)c2Cl)c(F)cc1Cl | 0.979 | 0.995 | 0.971 | 1.13 | 1.12 | 0.996 | 1.01 | 1 | 1.02 | 1 | 0.973 | 0.993 |
| COc1cc(Cl)c(OC)cc1Cl | 1.04 | 1.03 | 1.01 | 0.986 | 0.951 | 0.94 | 0.94 | 1 | 1.02 | 1.05 | 1.04 | 1.04 |
| CC1(C)C(C(=O)OC(C#N)c2cccc(Oc3ccccc3)c2)C1(C)C (stereo not given) | 1.03 | 1.01 | 0.988 | 1 | 0.928 | 0.909 | 1.04 | 0.959 | 1.15 | 0.965 | 0.929 | 0.957 |
| CC(C)(O)C(Cl)(Cl)Cl.CC(C)(O)C(Cl)(Cl)Cl.O | 1.04 | 1.01 | 1.02 | 0.942 | 1.1 | 1.06 | 1.02 | 0.967 | 1.05 | 0.987 | 1.01 | 1.05 |
| ClCC1C(CCl)C2(Cl)C(Cl)=C(Cl)C1(Cl)C2(Cl)Cl (stereo not given) | 0.945 | 0.973 | 1 | 1.02 | 1.08 | 0.931 | 0.974 | 1.06 | 1.01 | 0.995 | 0.996 | 0.981 |
| CCOP(=S)(OCC)OP(=S)(OCC)OCC | 0.985 | 0.968 | 0.979 | 0.928 | 1.04 | 1.23 | 1.04 | 0.98 | 1.02 | 0.984 | 0.984 | 0.976 |

— the supplement of paper PMC12669032
